In PubChem BioAssay AID1159580 (chemical genetic matrix, 2015):
Out of some 5,500 compounds screened, about 2,000 (36%) were called active. Inconclusive results (about 18%) are left out. Cut-off read from the data, not from the text of the source: active = normalized growth mostly below about 0.91 (no sharp cut-off); inconclusive = no clear call, values can overlap the other calls; inactive = mostly above about 0.92. This is one part of the list.

Experiment: chemical genetic growth profiling, strain panel (AID 1159580);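 note: tested at 20 µM; growth read once vehicle control cultures reached saturation at 30 °C; 1 = growth at the plate median or of vehicle wells; lower values mean less growth of the strain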
Details: S. cerevisiae deletion strains, growth OD

Measured: normalized growth

Cc1nc(N)ncc1Sc1ccccc1
inactive: locus YAL013W, strain DEP1, stronger effect = lower value 0.995 | locus YBR229C, strain ROT2, stronger effect = lower value 0.989 | locus YCL061C, strain MRC1, stronger effect = lower value 0.963 | locus YDL101C, strain DUN1, stronger effect = lower value 0.98 | locus YDR150W, strain NUM1, stronger effect = lower value 1 | locus YEL061C, strain CIN8, stronger effect = lower value 0.977 | locus YGR078C, strain PAC10, stronger effect = lower value 0.986 | locus YHR030C, strain SLT2, stronger effect = lower value 0.899 | locus YHR087W, strain rtc3, stronger effect = lower value 0.996 | locus YJL187C, strain SWE1, stronger effect = lower value 0.981 | locus YJR043C, strain POL32, stronger effect = lower value 0.991 | locus YJR075W, strain HOC1, stronger effect = lower value 0.934 | locus YLR058C, strain SHM2 (second series), stronger effect = lower value 0.987 | locus YLR085C, strain ARP6, stronger effect = lower value 1.01 | locus YLR262C, strain YPT6, stronger effect = lower value 0.822 | locus YML094W, strain GIM5, stronger effect = lower value 0.964 | locus YMR219W, strain ESC1, stronger effect = lower value 0.99 | locus YMR263W, strain SAP30, stronger effect = lower value 0.966 | locus YNL153C, strain GIM3, stronger effect = lower value 0.961 | locus YNL298W, strain CLA4 (second series), stronger effect = lower value 0.961 | locus YNL322C, strain KRE1, stronger effect = lower value 0.982 | locus YNR030W, strain Alg12, stronger effect = lower value 0.963 | locus YOL006C, strain TOP1, stronger effect = lower value 0.911 | locus YPL055C, strain LGE1, stronger effect = lower value 0.928 | locus YPL241C, strain CIN2, stronger effect = lower value 1.04 | locus YPR135W, strain CTF4, stronger effect = lower value 0.907
active: locus YLR039C, strain RIC1, stronger effect = lower value 0.758
